Screen size: about 9,900 compounds; about 90 (0.9%) were called active. Roughly 2% stayed inconclusive and do not appear here. What follows is part of a selection rich in actives, with near analogues and random picks from the rest. A number with no mark means an inactive call.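 How the source made its calls: active means mean normalized replicate activity at least 50 and at least half of replicates each reaching 50; inconclusive means only one of the two criteria met; inactive means neither criterion met.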
Assay: YAP1 pathway inhibitors via CTGF transcript, primary screen, DLD1 colon cancer cells, RT-qPCR, single point (AID 743449);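 further: 0% = neutral control wells and 100% = dasatinib control wells; higher means stronger suppression of CTGF expression like dasatinib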
Settings: DLD1 CTGF mRNA qPCR, 24 h; at 12.5 µM; hits give high values
`CC(=O)N1[C@H](CO)[C@H](c2ccccc2)[C@@H]1CN(C(=O)c1ccccc1F)C(C)C` showed an inhibition of 13%.
For `O=C(CC1CC1)N1CC(=O)N2[C@H](C1)[C@@H](c1ccc(/C=C/c3ccccc3)cc1)[C@@H]2CO`, the inhibition was 16.9%.
`O=C(Nc1ccccc1F)N1C[C@@H]2[C@H](c3ccccc31)[C@@H](CO)N2C(=O)Cc1cccnc1` gave an inhibition of 7.57%.
For `C[C@@H]1CN([C@H](C)CO)C(=O)CCCn2nncc2CO[C@H]1CN(C)C(=O)c1cc(-c2ccccc2)on1`, the inhibition was -10.9%.
For `COc1ccc(C(=O)N2C[C@@H]3[C@H](c4ccccc42)[C@H](CO)N3C(=O)NC(C)C)cc1`, the inhibition was -12.1%.
In the case of `CN1C(=O)c2cc(NC(=O)Cc3cccs3)ccc2OC[C@H]2O[C@H](CC(=O)NCCc3ccncc3)CC[C@@H]21`, the inhibition is reported as -70.9%.
Work on `O=C(c1cccc(F)c1)N1CCCCN2[C@H](CO)[C@@H](c3ccc(C#CC4(O)CCCC4)cc3)[C@@H]2C1` yielded an inhibition of -4.53%.
For `O=C(c1ccccc1F)N1CC[C@H]2[C@H](CO)Nc3ccc(Br)cc3[C@H]21`, the inhibition was -3.54%.
For `COc1ccc2c3c([nH]c2c1)[C@H](CO)NCC31CCN(C(=O)Cc2cccnc2)CC1`, the inhibition was 51% (active).
In the case of `C[C@H]1CC=CC[C@H](c2cccc(Cl)c2)NC(=O)[C@H](Cc2ccccc2)N(C)C(=O)c2ccccc2O1` (mixture of isomers), the inhibition is reported as -228%.
Work on `C[C@@H]1CN([C@@H](C)CO)C(=O)CCCn2nncc2CO[C@H]1CN(C)C(=O)c1cc(-c2ccccc2)on1` yielded an inhibition of -32.7%.
`COc1ccc2c3c(n(C)c2c1)[C@H](CO)N(C)CC31CCN(C(=O)NC(C)C)CC1` gave an inhibition of 18.6%.
`CCC(=O)N1C[C@@H](C)[C@@H](OC)CN(C)C(=O)c2cc(NC(=O)Nc3ccc(Cl)cc3)ccc2OC[C@@H]1C` gave an inhibition of 15%.
Work on `N#Cc1cccc(-c2ccc3c(c2)[C@H]2[C@H](CCN2S(=O)(=O)c2ccc(F)cc2)[C@H](CO)N3)c1` yielded an inhibition of 20.1%.
`O=C(Nc1ccc(C(F)(F)F)cc1)Nc1ccc2c(c1)[C@@H]1C[C@H](CC(=O)N3CCc4ccccc4C3)O[C@H](CO)[C@@H]1O2` showed an inhibition of -58%.
`CN1c2ccc(Br)cc2[C@@H]2[C@@H](CCN2S(=O)(=O)c2ccccc2F)[C@@H]1CO` showed an inhibition of 9.29%.
`CCCC(=O)Nc1ccc2c(c1)C(=O)N(C)C[C@H](OC)[C@@H](C)CN(Cc1ccc(F)cc1)[C@H](C)CO2` gave an inhibition of -14.1%.
For `O=C(Nc1ccc2c(c1)[C@H]1C[C@@H](CC(=O)N3CCc4ccccc4C3)O[C@@H](CO)[C@H]1O2)c1ccc2c(c1)OCO2`, the inhibition was 61.8% (active).
In the case of `CO[C@@H](CN(C)S(=O)(=O)c1ccc(C)cc1)[C@H](C)CN([C@H](C)CO)S(=O)(=O)c1cccc(Cl)c1`, the inhibition is reported as 93.3% (active).
Work on `C[C@H]1CN([C@@H](C)CO)C(=O)c2cc(NC(=O)C3CC3)ccc2O[C@@H]1CN(C)S(=O)(=O)c1ccccc1` yielded an inhibition of -17.4%.
For `CN1C(=O)c2cc(NS(=O)(=O)c3ccccc3F)ccc2OC[C@@H]2O[C@@H](CC(=O)NC3Cc4ccccc4C3)CC[C@@H]21`, the inhibition was 108% (active).
Work on `O=C(CC1CC1)N1CC(=O)N2[C@H](C1)[C@H](c1ccc(C#Cc3cccc(F)c3)cc1)[C@@H]2CO` yielded an inhibition of 23.8%.
In the case of `CC(=O)N1CCCCN2[C@@H](CO)[C@H](c3ccc(-c4ccccc4)cc3)[C@@H]2C1`, the inhibition is reported as 62% (active).
`CCCNC(=O)N1[C@H](C#N)[C@H](c2ccc(C#Cc3cccc(F)c3)cc2)[C@H]1CO` gave an inhibition of 12.2%.
`COc1ccc(CN(C)C[C@@H]2OCCCC[C@@H](C)Oc3ccc(NC(=O)C4CCCCC4)cc3C(=O)N([C@H](C)CO)C[C@@H]2C)cc1` showed an inhibition of -11.6%.
For `CS(=O)(=O)N1CC(=O)N2[C@H](CO)[C@@H](c3ccc(C#Cc4ccc(F)cc4)cc3)[C@H]2C1`, the inhibition was 43.4%.
In the case of `O=C(NCC1CC1)[C@H]1[C@H](CO)[C@H]2Cn3c(ccc(-c4cccnc4)c3=O)[C@H]2N1Cc1cocn1`, the inhibition is reported as -2.27%.
Work on `COC(=O)C[C@H]1CC[C@@H](N)[C@@H](CO)O1` yielded an inhibition of 15.9%.
Compound `C/C=C/c1ccc([C@H]2[C@@H](CO)N(C(=O)Nc3ccccc3F)[C@H]2C#N)cc1` has an inhibition of 23.1%.
For `Cc1ccc(S(=O)(=O)Nc2ccc3c(c2)CC(=O)N([C@H](C)CO)C[C@@H](C)[C@@H](CN(C)S(=O)(=O)c2ccccc2)O3)cc1`, the inhibition was 57.6% (active).
In the case of `CO[C@@H]1CN(C)C(=O)c2ccc(NC(=O)c3nc4ccccc4s3)cc2OC[C@@H](C)N(Cc2cccnc2)C[C@H]1C`, the inhibition is reported as 68.4% (active).
`Cc1cccc(S(=O)(=O)N[C@@H]2CC[C@@H](CCNC(=O)Nc3cc(F)ccc3F)O[C@H]2CO)c1` showed an inhibition of -12.4%.
`CCCNC[C@@H]1[C@@H](c2ccc(C3=CCCCC3)cc2)[C@@H](CO)N1C(=O)C1CCC1` showed an inhibition of -79.5%.
With `Cc1cccc(-c2ccc([C@H]3[C@@H](CO)N4CCCCN(S(=O)(=O)c5ccccc5F)C[C@@H]34)cc2)c1` the inhibition was -8.63%.
`CO[C@@H]1CN(C)C(=O)c2cc(NC(=O)Nc3ccccc3F)ccc2OC[C@H](C)N(CCC(F)(F)F)C[C@H]1C` gave an inhibition of 21%.
With `CC(C)c1cccc(NC(=O)C[C@H]2CC[C@H]3[C@@H](COc4ccc(NC(=O)NCc5ccccc5)cc4C(=O)N3C)O2)c1` the inhibition was 22.2%.
With `COc1cccc(C#Cc2ccc3c(c2)O[C@@H](CN(C)C(=O)CN2CCOCC2)[C@@H](C)CN([C@@H](C)CO)S3(=O)=O)c1` the inhibition was 50.7% (active).
`C[C@H](CO)N1C[C@H](C)[C@H](CN(C)Cc2cccnc2)Oc2ncc(-c3ccc(C#N)cc3)cc2C1=O` showed an inhibition of 10.9%.
With `CC(C)[C@@H]1CC=CC[C@@H](C)Oc2ccccc2C(=O)N(C)[C@H](Cc2ccccc2)C(=O)N1` (mixture of isomers) the inhibition was 38.9%.
Work on `CC(=O)N1CCCCN2[C@H](CO)[C@H](c3ccc(-c4ccccc4)cc3)[C@H]2C1` yielded an inhibition of 9.46%.
For `CO[C@@H](CN(C)S(=O)(=O)c1ccc(F)cc1)[C@H](C)CN(Cc1ccccc1Cl)[C@H](C)CO`, the inhibition was -18%.
With `COc1ccccc1S(=O)(=O)N1CC[C@@H]2[C@H]1c1cc(-c3cccc(C#N)c3)ccc1N(C)[C@H]2CO` the inhibition was 62.1% (active).
`C[C@H]1CN([C@@H](C)CO)C(=O)c2ccccc2-c2ccccc2CO[C@H]1CN(C)Cc1ccc2c(c1)OCCN2C` showed an inhibition of -29.2%.
Work on `COc1ccccc1-c1cccc(-c2nc(C(=O)NCc3ccncc3)cc3c2[C@H](CCO)N([S@@](=O)C(C)(C)C)C3)c1` yielded an inhibition of 19.4%.
Compound `C/C=C/c1ccc([C@H]2[C@@H](CNC(=O)CC3CC3)N(C(=O)CC)[C@H]2CO)cc1` has an inhibition of -13.1%.
With `CC(C)(C)[S@@](=O)N1Cc2cc(C(=O)NCCc3ccncc3)nc(-c3cccc(-c4cccc(C#N)c4)c3)c2[C@H]1CCO` the inhibition was 67.3% (active).
Work on `CN1C(=O)c2cc(NC(=O)c3cccc(F)c3)ccc2OC[C@@H]2O[C@@H](CC(=O)NCc3ccccc3Cl)CC[C@@H]21` yielded an inhibition of 36%.
For `CO[C@@H](CN(C)S(=O)(=O)c1ccc(C)cc1)[C@@H](C)CN([C@H](C)CO)S(=O)(=O)c1cccc(Cl)c1`, the inhibition was 74.7% (active).
In the case of `C[C@@H]1CN([C@@H](C)CO)C(=O)c2cc(NC(=O)Cc3ccccc3)ccc2O[C@@H](C)CCCCO[C@H]1CN(C)Cc1ccncc1`, the inhibition is reported as 2.97%.
Work on `CC(C)(C)[S@](=O)N1Cc2cc(C(=O)NCCN3CCCC3)nc(-c3cccc(-c4ccc(C#N)cc4)c3)c2[C@@H]1CCO` yielded an inhibition of 29.4%.
For `C[C@H]1CN([C@@H](C)CO)C(=O)c2ccccc2-c2ccccc2CO[C@@H]1CN(C)S(=O)(=O)c1cn(C)cn1`, the inhibition was -12.7%.
`CC(=O)N1C[C@@H]2N[C@H](C1)C2c1ccc(-c2ccccc2)cc1` (some centres not stated) showed an inhibition of -22.3%.
`O=C(C[C@H]1C[C@@H]2c3cc(NC(=O)C4CCOCC4)ccc3O[C@@H]2[C@@H](CO)O1)NCCN1CCCCC1` gave an inhibition of 23.7%.
`C[C@@H]1CN([C@H](C)CO)C(=O)Cc2cc(NS(=O)(=O)c3cccs3)ccc2O[C@@H]1CN(C)CC1CCCCC1` showed an inhibition of 1.75%.
`CCC(=O)N1C[C@H](C)[C@@H](OC)CN(C)C(=O)c2ccc(NC(=O)CC(F)(F)F)cc2OC[C@@H]1C` showed an inhibition of -9.99%.
`C[C@H](CO)N1C[C@H](C)[C@H](CN(C)C(=O)Nc2cccc(C(F)(F)F)c2)OCc2ccccc2-c2ccccc2C1=O` showed an inhibition of 11.9%.
Compound `COc1ccccc1C(=O)Nc1ccc2c(c1)C(=O)N(C)C[C@@H](OC)[C@@H](C)CN(C(C)=O)[C@@H](C)CO2` has an inhibition of -6.31%.
With `COc1ccc2c3c(n(C)c2c1)[C@@H](CO)N(C(=O)Nc1ccc(F)cc1)CC31CCN(C(=O)c2ccc3c(c2)OCO3)CC1` the inhibition was 8.8%.
Work on `COc1ccc2c3c(n(C)c2c1)[C@@H](CO)N(Cc1ccncc1)CC31CN(C(=O)C2CCCCC2)C1` yielded an inhibition of 2.18%.

From PubChem BioAssay AID743449 (Broad Institute, 2014)
